TGFb SMAD3 inh = TGF-b pathway inhibition. Potency, µM (top dose mostly 46.1 µM), without a hit: at the highest dose activity, negative = inhibition, most hits filed as inhibitors. AID 588855. HepG2 CAGA-GFP TGF-b/SMAD3 reporter, GFP fluorescence, 18 h; TGF-beta stimulated, 500 pg/mL final. hit rate 1.2% among 410,000; also: % is scaled to controls: 0 for no effect and ±100 for the full control effect; nearly all actives have a fitted effect of over 65% in size
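Using HEPG2 CAGA-GFP reporter cells at 1000 cells/well, we pinned test compounds, stimulated with recombinant TGF-beta (500 pg/mL final) and measured total well GFP after 18 h.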
HepG2 viability = kills HepG2 cells in TGF-b inhibitor counter-screen; HepG2 CAGA-GFP viability, ATP luminescence, 18 h; Potency, µM (doses to about 46.1 µM), for inactives: at the highest dose activity change, negative = cytotoxicity, usual class: cytotoxic; hit rate 0.76% among 410,000
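CellTiter-Glo luminescence gave cytotoxicity after 18 hours at 37 degrees C. The cells were HepG2 CAGA-GFP in 1% FBS DMEM, stimulated with 500 pg/mL TGF-beta after compound addition. %Activity was normalised to no-cell wells (complete cell-killing) and DMSO (no toxicity), and curves were fitted and classified.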
S2 tox = viability counter-screen for ATXN expression inhibitors; S2 cells (HEK-293 line with an ATXN2-luciferase reporter) viability, CellTiter-Fluor protease fluorescence, 24 h; Potency, µM (top dose mostly 56.7 µM), hits mostly cytotoxic; hit rate 0.49% among 400,000; also: nearly all actives have a fitted effect of over 40% in size
Apoferritin bind = candidate novel general anesthetic via apoferritin binding; P02791; apoferritin/1-aminoanthracene competitive binding, fluorescence; Potency, µM (doses to about 77.5 µM), for the others: at the top dose activity change, negative = displacement, usual class: inhibitors; hit rate 0.074% among 350,000; AID 485281; also: % is scaled to controls: 0 for no effect and ±100 for the full control effect; nearly all actives have a fitted effect of over 20% in size
Target sequence (P02791 2-175 limits assumed): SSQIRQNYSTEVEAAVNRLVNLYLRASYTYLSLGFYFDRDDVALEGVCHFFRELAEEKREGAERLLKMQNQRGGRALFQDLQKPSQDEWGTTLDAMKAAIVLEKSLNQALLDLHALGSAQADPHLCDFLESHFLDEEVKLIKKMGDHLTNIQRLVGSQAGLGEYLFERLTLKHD
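Probe: 1-aminoanthracene (50% saturated, PBS). Protein: horse-spleen apoferritin, 10 uM. Incubation: 10 min, room temperature. Detection: 380 nm excitation, 535 nm emission. Analysis: normalized response, four-parameter Hill.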
ATXN2 expr inh = reduces ATXN2 reporter expression in HEK-293 cells. AID 1745845. HEK-293 ATXN2-luciferase reporter, luminescence, 24 h. hit rate 0.72% among 360,000. Potency, µM (titrated, usually from 57 µM), for inactives: at the highest dose activity change, negative = inhibition, usual class: inhibitors; also: % is scaled to controls: 0 for no effect and ±100 for the full control effect; nearly all actives have a fitted effect of over 55% in size
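qHTS (up to 57 uM final) was run with 24 h compound exposure of reporter cells at 37 °C. Each well was multiplexed: SteadyGlo luminescence measured ATXN2-luciferase expression after a fluorogenic Gly-Phe-AFC viability readout (25 uM final).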
An asterisk follows results filed as active; i = inactive; ? = inconclusive; . = no result given; [ ] = remark or other dose. In the library only some 2.4% were active in any assay of this set; here they are far more common. Calls follow the shape of the dose curve; as a rule, active = well fitted curve in the direction sought with a large enough effect; inconclusive = small, poorly fitted or top-dose-only effect, or another doubt; inactive = no such curve, though single readings can be large; an effect the other way counts as inactive or inconclusive. Potency is read from the fitted curve at half-maximal effect.

SMILES	TGFb SMAD3 inh	HepG2 viability	S2 tox	Apoferritin bind	ATXN2 expr inh
O=C1C[C@@H](O)[C@@H](O)[C@H]2[C@@H]3C(=O)N(Cc4ccccc4)C(=O)[C@@H]3CC[C@H]12	.	.	.	-1.6%[15.3 µM]	.
c1ccc(Nc2nc(N3CCCCC3)nc(N3CCNCC3)n2)cc1	-2.1%	11.2µM*	i	-7.7%	?
O=CC1=C(c2ccccc2)Oc2ccccc2O1	?	-94.1%	22.4µM*	-16.2%	?
CCOc1cc(/C=C/c2ccc3cccc([N+](=O)[O-])c3n2)ccc1O	12.6µM*	-34.8%	?	-12.5%	-8.1%
CCOC(=O)[C@]12CCCC=C1N(Cc1ccco1)C(=O)[C@H](CC(=O)N1CCSCC1)C2	.	.	i	.	3.6%
C=Cc1ccc(Cn2nc(-c3ccccc3)ccc2=O)cc1	-19.9%	0.9%	i	-7.9%	-14.0%
CCOC(=O)c1cc(-c2ccc(F)cc2)n(CCC(=O)NC2CCN(Cc3ccccc3)CC2)c1C	?	12.6µM*	?	?	?
CC1(Cc2ccccc2Cl)C(=O)Nc2ccc(OC(F)(F)F)cc21 (stereo not drawn)	11.2µM*	-90.4%	?	.	?
COc1ccccc1-c1nnc(C2CCN(S(=O)(=O)c3ccc(F)c(C)c3)CC2)o1	?	-32.0%	?	7.3%	-34.6%
CC(C)(C)c1ccc(C(=O)Nc2ccc(Cl)cc2)cc1	29.9%	-12.4%	i	12.0%	36.9%
COc1ccc(NC(=S)N(CCc2ccc(OC)c(OC)c2)Cc2ccccn2)cc1	-15.3%	5.1%	i	-9.5%	-12.3%
CCOC(=O)c1c(NC(C)=O)sc2c1CCC(C=O)=C2Sc1ccccc1	?	-46.3%	.	?	28.2µM*
CC(Oc1ccc(F)cc1)C(=O)Nc1nc(-c2ccccn2)cs1 (stereo not drawn)	?	10.0%	?	.	7.94µM*
Cc1nc2ccccc2n1/N=C/c1ccc([N+](=O)[O-])s1	6.31µM*	-61.6%	.	-14.3%	21.2µM*
CCc1ccc(OC(C)c2nnc(SCC(=O)Nc3ncccc3C)n2C)cc1 (stereo not drawn)	-13.7%	-15.1%	i	-4.9%	-10.0%
Cc1[nH]nc2nc(SCC(=O)NCCC3=CCCCC3)n(-c3ccc(Br)cc3)c(=N)c12	15.8µM*	-137.4%	?	4.1%	.
COCCCNC(=O)c1oc2c(c1C)-c1nn(Cc3ccc(Cl)cc3)cc1CC2	-17.6%	-20.8%	.	3.5%	.
CN1CCN(c2ccc(-c3ccc4ccccc4n3)cc2)CC1	0.3%	-33.7%	.	-2.7%	0.377µM*
Cc1ccc(S(=O)(=O)N2CCN(CC(=O)N3CCCC3)CC2)c(C)c1	5.7%	3.5%	.	.	-17.4%
O=C1CCCCCN1C(=O)c1ccccc1	0.0%	13.6%	i	.	-8.4%
Cc1ccc2nc(-c3ccc(O)cc3)c(Nc3ccc(Cl)cc3)n2c1	17.8µM*	-82.5%	.	1.4%	.
COc1ccc(N/N=C(/N=Nc2nc(C)cc(=O)[nH]2)c2ccccc2)cc1	?	-44.8%	28.2µM*	-19.9%	?
O=S(=O)(Cc1cc(Cl)nc(-c2ccncc2)n1)c1ccccc1	8.8%	15.3%	i	-10.3%	-23.9%
Cc1ccc(NC(=O)C2CCC(CNS(=O)(=O)c3cccc4nsnc34)CC2)c(Cl)c1 (stereo not drawn)	-5.5%	17.4%	?	-12.3%	-9.4%
O=C(CCN1CCN(c2ccccc2F)CC1)c1ccc(Br)cc1	?	15.8µM*	i	?	4.2%
SMILES	TGFb SMAD3 inh	HepG2 viability	S2 tox	Apoferritin bind	ATXN2 expr inh
CC(=O)O[C@@H]1C[C@H]2C(C)=C[C@H]3OC(=O)[C@@H](C)[C@H]3C[C@H]2[C@]1(C)O	9.7%	-14.6%	i	-2.2%	9.4%
CC1CCN(Cc2c(C(=O)N/N=C/c3ccccc3O)nnn2-c2nonc2N)CC1	-25.6%	-11.9%	i	-9.0%	3.16µM*
CC(=O)C1=C(c2cccc([N+](=O)[O-])c2)N(C(C)=O)n2c(C)nnc2S1	11.2µM*	11.2µM*	?	-22.9%	?
Cc1cccc(NC(=O)c2ccc([N+](=O)[O-])s2)n1	14.1µM*	-103.9%	i	-12.5%	.
CCCc1c(C(=O)N/N=C(\C)c2ccc(O)cc2)nnn1-c1nonc1N	-7.9%	-9.3%	i	-9.6%	7.6%
CCS(=O)(=O)c1c([N+](=O)[O-])ncn1C	17.8µM*	-44.0%	?	-3.2%	.
CCCCCCn1c(=O)n2n(c1=O)[C@@H]1CN(S(=O)(=O)c3ccc(C)cc3)C[C@]1(O)[C@@H](OC(=O)NCC1CCCCC1)C2	?	-118.5%	.	.	?
O=C(NC1CCN(Cc2ccccc2)C1)c1cnn(-c2ncc3c(n2)-c2ccccc2CC3)c1C1CC1 (stereo not drawn)	.	.	i	.	.
CCC[C@@H]1C[C@@H](C(=O)N[C@@H]([C@H]2O[C@H](SC)[C@H](O)[C@@H](O)[C@H]2O)[C@H](C)Cl)N(C)C1	.	.	i	.	.
C[C@]12c3[nH]c4cc(-c5ccco5)ccc4c3CCN1C(=O)[C@@H](CC(=O)NCC13CC4CC(CC(C4)C1)C3)C[C@@H]2C(=O)N1CCCCC1	?	-39.7%	?	.	?
CN(C)C1CCC(CC2CCc3ccccc32)CC1 (stereo not drawn)	-19.7%	12.2%	.	.	.
Oc1ccc(-c2cn3ccccc3n2)cc1O	2.9%	-26.3%	i	-6.5%	.
CC1(C)C2CCC1(C)C(NC(=O)COC(=O)c1ccc(S(C)(=O)=O)c([N+](=O)[O-])c1)C2 (stereo not drawn)	5.01µM*	6.31µM*	.	.	.
Clc1cccc(-c2nc3ccc(Cl)cn3c2Cc2ccccc2)c1	?	-35.8%	?	.	-1.3%
O=c1c(Cl)c(Cl)cnn1-c1ccccc1	?	14.1µM*	?	-6.7%	?
COc1ccccc1CCCNC(=O)C1CCC(=O)N(CCc2cccc(F)c2)C1 (stereo not drawn)	-8.0%	1.2%	i	-7.2%	1.2%
C1=Cc2ccccc2/C1=C\c1cc[cH-]c1.[Fe+2].c1cc[cH-]c1	?	0.6%	.	.	.
CC(=O)OCC1OC(C#Cc2ccccc2)C=CC1OC(C)=O (stereo not drawn)	.	.	.	-0.6%[15.3 µM]	.
S=C(NCc1ccccc1)NC1CCSc2ccccc21 (stereo not drawn)	12.6µM*	-28.4%	i	-4.3%	-15.7%
Cc1cccc(N2CCN(C(=O)Cn3nc(C)n4cccc4c3=O)CC2C)c1 (stereo not drawn)	9.2%	-0.6%	i	?	4.8%
CN(C)CC(CCC(CN(C)C)C(=O)c1ccccc1)C(=O)c1ccccc1 (stereo not drawn)	6.31µM*	-102.6%	7.52µM*	-4.2%	7.52µM*
CCOc1ccc(CCN2C(=S)N([C@@H](Cc3ccccc3)CN3CCCC3CN3C(=S)NC[C@@H]3Cc3ccccc3)C[C@@H]2Cc2ccc(O)cc2)cc1 (stereo partly drawn)	.	.	?	.	-2.4%
CC(C)(C)C1C/C(=C/c2ccccn2)C(=O)/C(=C/c2ccccn2)C1 (stereo not drawn)	0.891µM*	-24.0%	1.78µM*	-18.3%	1.41µM*
C1=Nc2ccccc2/C1=C/c1c[nH]c2ccccc12	-14.3%	0.3%	.	.	.
COc1ccc(C[C@H]2CN3C(=NC[C@H]3C)N2CCNC(=O)c2ccc(C)c(Br)c2)cc1	?	-41.2%	28.2µM*	-19.6%	-18.5%
O=C(Nc1cccc(C(=O)O)c1)Nc1ccc2c(c1)OCO2	-3.6%	-29.2%	i	-1.0%	5.01µM*
